In the library only some 12% were active in any assay of this set; here they are far more common.
PI5P4K alpha inh = qHTS for Inhibitors of phosphatidylinositol 5-phosphate 4-kinase (PI5P4K). PI5P4Kalpha enzyme, ADP-Glo luminescence, 60 min; hits give low values. max response, %. hit rate 1.2% among 330,000. AID 652105, 2013; active means max response of -50% or lower; inconclusive means between -30% and -50%; inactive means -30% or higher; further: value at the top dose of about 77 µM
Target sequence (P48426 whole entry, looked up): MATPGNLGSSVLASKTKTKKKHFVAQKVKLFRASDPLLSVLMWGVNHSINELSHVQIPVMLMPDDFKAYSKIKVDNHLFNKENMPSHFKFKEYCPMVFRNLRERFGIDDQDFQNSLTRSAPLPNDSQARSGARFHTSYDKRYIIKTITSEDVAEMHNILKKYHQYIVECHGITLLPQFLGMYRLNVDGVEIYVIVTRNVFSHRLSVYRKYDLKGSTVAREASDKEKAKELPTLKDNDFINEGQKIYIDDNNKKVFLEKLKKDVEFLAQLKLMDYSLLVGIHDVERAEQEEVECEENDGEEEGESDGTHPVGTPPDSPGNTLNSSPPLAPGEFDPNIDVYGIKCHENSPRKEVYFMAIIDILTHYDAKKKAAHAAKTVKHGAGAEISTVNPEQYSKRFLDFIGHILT
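Controls without substrate or without enzyme flank wells where PI5P4Kalpha converts substrate using 5 microM ATP (final). Incubation lasts 60 minutes at room temperature; ADP formed is read by ADP-Glo luminescence.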
BAZ2B block = qHTS Assay for Inhibitors of BAZ2B; Bromodomain adjacent to zinc finger domain protein 2B (Homo sapiens), Q9UIF8; AlphaScreen BAZ2B-H3K14Ac peptide displacement; Potency, µM (series often up to 114 µM), most hits filed as inhibitors; hit rate 4.4% among 360,000; further: nearly all actives have a fitted effect of over 60% in size
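Inhibition is scored as reduced AlphaScreen emission. The BAZ2B/b-H3(5-23)K14Ac complex (50 nM each) in PBS pH 7.4, 0.01% Tween-20 meets compound (up to 110 uM) for 30 min at RT before bead addition.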
PLK1 PBD inh = qHTS for Inhibitors of PLK1-PDB (polo-like kinase 1 - polo-box domain): Primary Screen. Serine/threonine-protein kinase PLK1 (Homo sapiens), P53350. Plk1 PBD binding of FITC phosphopeptide, fluorescence polarization. Potency, µM, actives largely listed as inhibitors. hit rate 2.8% among 360,000. AID 720504, 2013; further: series mostly up to about 57 µM; nearly all actives have a fitted effect of over 65% in size
JMJD2A Tudor = qHTS Assay for Inhibitors of JMJD2A-Tudor Domain | Lysine-specific demethylase 4A (Homo sapiens), O75164 | AlphaScreen JMJD2A-Tudor / H3K4me3 peptide binding | Potency, µM (highest dose often 114 µM), usual class: inhibitors | hit rate 4.4% among 390,000; further: nearly all actives have a fitted effect of over 50% in size
G9a block = qHTS Assay for Inhibitors of Histone Lysine Methyltransferase G9a; Histone-lysine N-methyltransferase EHMT2 (Homo sapiens), Q96KQ7; G9a H3K9 monomethylation, AlphaScreen, 2 h; Potency, µM (doses to about 102 µM), hits mostly inhibitors; hit rate 8.8% among 350,000; AID 504332, 2011; further: nearly all actives have a fitted effect of over 75% in size
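AlphaScreen detection with an anti-monomethyl H3K9 antibody quantified product after a 2 h room-temperature reaction containing 500 nM biotinylated H3K9 peptide, 20 µM SAM and 20 nM enzyme, which had been preincubated 15 min with compound.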
HP1b chromo inh = HTS for Inhibitors of HP1-beta Chromodomain Interactions with Methylated Histone Tails; Chromobox protein homolog 1 (Homo sapiens), P83916; AlphaScreen HP1-beta / biotin-H3K9me3 peptide binding; Potency, µM (highest dose often 114 µM), actives largely listed as inhibitors; hit rate 0.56% among 390,000; AID 540317, 2011; further: nearly all actives have a fitted effect of over 70% in size
Target sequence (P83916 whole entry, looked up): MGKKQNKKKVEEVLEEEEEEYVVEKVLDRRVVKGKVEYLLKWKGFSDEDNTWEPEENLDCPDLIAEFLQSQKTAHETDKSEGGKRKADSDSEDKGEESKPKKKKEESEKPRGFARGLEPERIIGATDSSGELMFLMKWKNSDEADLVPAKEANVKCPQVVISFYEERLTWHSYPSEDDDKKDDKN
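Compound inhibition of the preformed complex between 50 nM HP1-beta and 50 nM biotinylated H3K9me3 peptide was read by AlphaScreen. Buffer was PBS pH 7.4 with 0.01% Tween-20. Incubations ran 30 min at room temperature, with 10 ug/mL donor/acceptor beads.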
Large screens that a line does not name were inactive; ! = a repeat was not active. Unless noted, the call rests on the fitted dose curve; in most records, active means well fitted curve in the direction sought with a large enough effect; inconclusive means small, poorly fitted or top-dose-only effect, or another doubt; inactive means no such curve, though single readings can be large; an effect the other way counts as inactive or inconclusive.

CC1(C)Cc2nc3oc4c(=S)nc[nH]c4c3cc2CO1	JMJD2A Tudor 25µM, G9a block 45µM (no result: PI5P4K alpha inh)
CN(C)C(=O)c1cc(C(=O)c2ccccc2C(F)(F)F)c[nH]1	PLK1 PBD inh 26.7µM, JMJD2A Tudor inconclusive
CCOc1ccc(-n2c(=O)c3c(C)c(C(=O)N(C)C)sc3n(Cc3cc(C)ccc3C)c2=O)cc1	none (no result: PI5P4K alpha inh, PLK1 PBD inh)
CC(=O)Cc1nsc(Nc2ccccc2)n1	G9a block 79µM
CCCCN(C(=O)CSCC(=O)Nc1cccc(C)c1)c1c(N)n(CCCC)c(=O)[nH]c1=O	G9a block 20µM
Cc1cc(C(=O)Nc2sc3c(c2C#N)CCCC3)no1	PLK1 PBD inh 27µM, G9a block 7.1µM (no result: PI5P4K alpha inh)
CCCS(=O)(=O)N1CCC(N2CCN(Cc3ccc(F)cc3)C(=O)C2=O)CC1	none (no result: PI5P4K alpha inh, PLK1 PBD inh)
O=C(COC(=O)c1cnccn1)c1ccccc1	none
CCCN1CCN(CCNC(=O)Nc2ccc(OC)c(OC)c2)CC1	none (no result: PI5P4K alpha inh, PLK1 PBD inh)
Cc1ccc(C(=O)N2CCC3(CC2)NCCc2[nH]cnc23)cc1C	none (no result: G9a block)
CCOc1ccccc1C(=O)NCC(=O)N1CCN(Cc2ccc3c(c2)OCO3)CC1	none
Cc1ccc(-c2[nH]ncc2CNCc2ccccc2)cc1	none (no result: PI5P4K alpha inh, BAZ2B block, PLK1 PBD inh, G9a block)
O=C(O)CCc1ccc(-c2ccc(Br)cc2)n1-c1cccc(O)c1	BAZ2B block inconclusive, JMJD2A Tudor inconclusive, G9a block 45µM, HP1b chromo inh inconclusive
NS(=O)(=O)c1ccc(CCNC(=O)c2ccncc2)cc1	none
O=c1ccsn1Cc1ccccc1	PI5P4K alpha inh inconclusive, BAZ2B block 56µM, PLK1 PBD inh 3µM, JMJD2A Tudor 40µM, G9a block inconclusive, HP1b chromo inh inconclusive
CC1=C(C(=O)OCC(Br)(Br)Br)C(c2ccc(Br)cc2)NC(=O)N1CCCC(=O)O (centres undefined)	none (no result: PI5P4K alpha inh, PLK1 PBD inh, JMJD2A Tudor, HP1b chromo inh)
CCC1(c2ccc(F)cc2)NC(=O)N(CC(=O)Nc2ccc(C(N)=O)cc2)C1=O (centres undefined)	none
O=C(c1cccc(F)c1)N1CCC2(CC1)CN(c1ccccn1)C2	none (no result: PI5P4K alpha inh, BAZ2B block, PLK1 PBD inh, JMJD2A Tudor, HP1b chromo inh)
COc1ccc(CNC(=O)Cn2cnc3c(NCc4ccccc4)ncnc32)cc1	none (no result: BAZ2B block, G9a block)
COc1ccccc1NCc1cccn1-c1nnc(N2CCOCC2)s1	none (no result: PI5P4K alpha inh, PLK1 PBD inh)
COc1ccc(NS(=O)(=O)c2ccc(O)c(NS(=O)(=O)c3ccc(NC(C)=O)cc3)c2)cc1	none (no result: BAZ2B block, G9a block)
O=C(c1cc(-c2ccc(Br)cc2)on1)N1CCc2ccccc2C1	PLK1 PBD inh 33.6µM, JMJD2A Tudor 50.1µM
O=C(CSc1cccc(C(F)(F)F)c1)NC(=O)NCc1ccco1	BAZ2B block 50µM, JMJD2A Tudor 79µM (no result: PI5P4K alpha inh)
Cc1cc2cc3c(cc2nc1SCC(=O)N1CCN(C(=O)c2ccco2)CC1)OCO3	G9a block 50.1µM (no result: PI5P4K alpha inh)
O=C(Nc1ccc(F)cc1)C1CCN(c2nc3ccccc3nc2C(F)(F)F)CC1	none (no result: PI5P4K alpha inh, PLK1 PBD inh)
C[n+]1c(/C=C/c2ccc(O)cc2)ccc2ccccc21	G9a block 18µM, HP1b chromo inh inconclusive
Cc1ccc(/C=N/N2CCN(c3ccncc3S(=O)(=O)N3CCCCC3)CC2)cc1	JMJD2A Tudor inconclusive
C=CC[n+]1c(-c2ccc(Cl)cc2Cl)csc1Nc1c(C)n(C)n(-c2ccccc2)c1=O	BAZ2B block 40µM, JMJD2A Tudor inconclusive, G9a block inconclusive, HP1b chromo inh inconclusive
CC(C)Cc1cc(C(=O)Nc2sc3c(c2C#N)CCC3)no1	PLK1 PBD inh 24µM, G9a block 45µM
CC1CCN(S(=O)(=O)c2ccc(C(=O)Nc3nnc(C4=COCCO4)o3)cc2)CC1	BAZ2B block inconclusive, G9a block inconclusive
CC(C)O/C(=N\S(=O)(=O)c1ccc(Cl)cc1)c1ccccc1	none (no result: PI5P4K alpha inh)
C#CCOCCOCCOCCNc1nc(N2CCN(C(=O)CCCCCCCCCCNC(=O)[C@H](CO)n3cc(CCCSC)nn3)CC2)nc(N2CCN(C(=O)CCCCCCCCCCNC(=O)[C@H](CCCCN)n3cc(CCO)nn3)CC2)n1	PI5P4K alpha inh -51, JMJD2A Tudor 56µM, HP1b chromo inh inconclusive (no result: BAZ2B block, G9a block)
Cc1cc(C)c(Cn2c(C(O)c3ccccc3)nc3ccccc32)c(C)c1 (centres undefined)	JMJD2A Tudor inconclusive (no result: PI5P4K alpha inh, PLK1 PBD inh)
CCCn1c(N2CCN(C(=O)Nc3ccc(Cl)cc3)CC2)nc2ccccc21	JMJD2A Tudor 100µM
COc1cccc(NC(=S)NC(=O)/C=C/c2ccco2)c1	PI5P4K alpha inh -54, BAZ2B block 50µM, JMJD2A Tudor inconclusive, G9a block 45µM
N#Cc1c(NC(=O)c2cc(-n3cnnc3)ccc2Cl)sc2c1CCCC2	G9a block 11µM
O=C1NC(=O)[C@@H]2C3c4ccccc4C=CN3[C@H](C(=O)c3cccs3)[C@H]12 (some centres undefined)	G9a block 10µM (no result: PI5P4K alpha inh, PLK1 PBD inh, JMJD2A Tudor, HP1b chromo inh)
COc1ccc(-n2c(CCC(=O)O)ccc2-c2ccccc2)c(OC)c1	BAZ2B block inconclusive, JMJD2A Tudor inconclusive, G9a block 8.9µM (no result: PI5P4K alpha inh, PLK1 PBD inh)
O=C(O)C1C=CC(C(=O)O)c2ccccc21 (centres undefined)	none (no result: BAZ2B block, JMJD2A Tudor, G9a block, HP1b chromo inh)
Cc1nc(SCc2ccc(Cl)c(Cl)c2)n[nH]1	none
CN(CC(=O)Nc1cccc(F)c1)C(=O)CSc1ccccc1	PI5P4K alpha inh inconclusive, BAZ2B block inconclusive, PLK1 PBD inh 15µM, G9a block inconclusive
CCCC(=O)N1CCC1(C)C(=O)Nc1ccc(C)c(C)c1 (centres undefined)	none (no result: BAZ2B block, JMJD2A Tudor, G9a block, HP1b chromo inh)
C=CCNC(=O)c1ccc(-c2nc(-c3ccc(Cl)cc3Cl)cs2)cc1	none
Cc1cc(C(=O)NNC(=O)CCCCC(=O)NNC(=O)c2cc(C)[nH]n2)n[nH]1	G9a block 4µM
CN(C)c1ccc(C(=S)N2CCN(S(=O)(=O)c3ccccc3)CC2)cc1	BAZ2B block inconclusive, G9a block 13µM
N=C(N)SCc1nc2ccccc2c(=O)n1-c1ccccc1	PI5P4K alpha inh inconclusive, PLK1 PBD inh 8.4µM!, JMJD2A Tudor inconclusive, G9a block 45µM
COc1ccc(NC(=O)CSc2oc(-c3ccco3)nc2S(=O)(=O)c2ccc(Br)cc2)c(OC)c1	none (no result: PI5P4K alpha inh, PLK1 PBD inh)
CCC12CN3CC(CC)(CN(C1)C3c1cc(Br)ccc1OC)C2=O (centres undefined)	none (no result: PI5P4K alpha inh, PLK1 PBD inh)
CC(=O)Nc1cccc(NC(=O)CSc2nc(=O)n(CCN3CCOCC3)c3c2CCCC3)c1	none
CC(C)n1c(=S)[nH]c2ccccc21	PLK1 PBD inh 25µM, JMJD2A Tudor 79µM, G9a block inconclusive

Screening results: PubChem BioAssay, National Center for Advancing Translational Sciences (NCATS)
